Screens deposited in PubChem BioAssay by The Scripps Research Institute Molecular Screening Center.
Sampled rows, rich in hits. Any-hit rate of the full collection: about 5.7%.
hcDAF12 agonist: activators of H. contortus DAF-12 nuclear receptor | hit rate 1.4% among 370,000 | activation, % at 6.8 µM | HEK293 hcDAF-12 lit1-tk-luc reporter, luminescence; 0% DMSO, 100% Δ7-dafachronic acid;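 active = activation above the mean of all tested compounds plus 3 SD, cut at about 5.5% in these data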;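 note: 100% = response to 3 µM Δ7-dafachronic acid high control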
AHR activator: activators of human aryl hydrocarbon receptor; activation, % at 5 µM; hit rate 2.5% among 320,000; AHR-responsive luciferase reporter cells, luminescence; P35869; AID 2796; in the data active = activation above about 47%;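 note: 0% = vehicle wells and 100% = reference agonist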
DAX1 inh-1: NR0B1 (DAX1) inhibition | hit rate 0.99% among 340,000 | HEK293 Gal4-DAX1 luciferase reporter, luminescence | AID 504766 | inhibition, % at 6.75 µM;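 active = inhibition above the mean over all tested compounds plus 3 SD, cut at about 4.2% in these data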;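 note: 0% = DAX1-transfected cells with DMSO and 100% = empty-vector control cells with DMSO; inhibition shows as a rise in luminescence from relieved DAX1 repression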
ssDAF-12 act: S. stercoralis DAF-12 activation, primary screen; AID 652126; HEK293 ssDAF-12/GRIP1 lit1-tk-luc reporter, luminescence; % of 3 µM dafachronic acid response; hit rate 1% among 370,000; activation, % at 6.8 µM;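 active = activation above the mean over all tested compounds plus 3 SD, cut at about 0.9% in these data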;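 note: 0% = DMSO-only wells and 100% = 3 µM delta7-dafachronic acid wells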
DAX1 inh-2: inhibitors of DAX1 repression of SF-1 activated StAR promoter; HEK293T StAR-luciferase reporter, SF-1/DAX-1 repression relief; hit rate 1.1% among 370,000; AID 652010; inhibition, % at 6.8 µM;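 active = inhibition above the mean over all tested compounds plus 3 SD, cut at about 3.6% in these data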;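 note: 0% = DAX-1 cells with DMSO and 100% = cells lacking DAX-1 with DMSO; higher inhibition means more luminescence from relief of DAX-1 repression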
hgDAF12 agonist: agonists of H. glycines DAF-12 nuclear receptor | HEK293 GAL4-hgDAF12 UAS-luciferase reporter, agonist luminescence; normalized to butyrate control | hit rate 1.8% among 370,000 | activation, % at 6.8 µM;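 active = activation above a cutoff set at the mean of all screened compounds plus 3 SD, cut at about 10% in these data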;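 note: 0% = DMSO wells and 100% = sodium butyrate wells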
DAX1 conf: NR0B1 (human) inhibition, confirmation | HEK293T StAR-promoter luciferase reporter, SF-1/DAX-1 repression | inhibition, % at 6.8 µM | shares compounds with DAX1 inh-2 | AID 652134 | hit rate 87% among 2,400;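 active = inhibition above the average of every tested compound plus 3 SD, cut at about 3.8% in these data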;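 note: 0% = DAX-1 cells with DMSO and 100% = no DAX-1 control cells with DMSO; active compounds raise luminescence by relieving repression of the StAR reporter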
SF1 AF2mut Luc: counter-screen for DAX1 inhibitors: nonselective inhibitors with SF-1 AF2 mutant. shares compounds with DAX1 inh-2. HEK293 StAR-luciferase, luminescence. inhibition, % at 6.8 µM. hit rate 78% among 2,400. AID 652136;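 active = inhibition above the mean of all tested compounds plus 3 SD, cut at about 3% in these data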;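 note: 0% = DAX-1 transfected cells with DMSO and 100% = cells without DAX-1 with DMSO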
LXR ag: activates human LXR-beta, counter-screen for hcDAF-12 agonists | shares compounds with hcDAF12 agonist | HEK293 Gal4-LXR tk-luc reporter, luminescence, 24 h; normalized: DMSO 0%, positive control 100% | 3,400 tested, under 10 active | activation, % at 6.8 µM;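 active = mean percent activation of the reporter above a cutoff set as the average over tested compounds plus their standard deviation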
Target sequence (P55055 whole entry, looked up, the tested form may be a part): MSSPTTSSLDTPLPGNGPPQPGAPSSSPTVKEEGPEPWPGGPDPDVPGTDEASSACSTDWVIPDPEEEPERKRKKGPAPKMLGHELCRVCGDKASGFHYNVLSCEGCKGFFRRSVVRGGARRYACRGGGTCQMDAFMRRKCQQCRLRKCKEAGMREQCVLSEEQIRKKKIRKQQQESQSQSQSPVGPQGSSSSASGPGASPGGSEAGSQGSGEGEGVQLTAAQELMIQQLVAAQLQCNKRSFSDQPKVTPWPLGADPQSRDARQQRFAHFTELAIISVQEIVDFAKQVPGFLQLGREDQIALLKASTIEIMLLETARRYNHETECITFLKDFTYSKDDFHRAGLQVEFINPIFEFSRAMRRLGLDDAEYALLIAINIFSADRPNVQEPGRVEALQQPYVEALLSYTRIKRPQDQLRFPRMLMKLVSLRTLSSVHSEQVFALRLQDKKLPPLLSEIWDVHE
hcDAF12 conf: hcDAF-12 agonism, confirmation assay. HEK293 hcDAF-12 lit1-tk-luc reporter, luminescence; % of Δ7-dafachronic acid response. shares compounds with hcDAF12 agonist. hit rate 61% among 3,400. activation, % at 6.8 µM;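 active = mean activation across triplicate tests above the threshold derived from the earlier primary screen, cut at about 5.5% in these data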;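 note: 0% = DMSO only wells and 100% = 3 µM Δ7-dafachronic acid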
hgDAF12 ag: hgDAF-12 agonism, confirmation assay | activation, % at 6.8 µM | HEK293 GAL4-hgDAF12 luciferase reporter, agonist mode; percent of butyrate response | shares compounds with hgDAF12 agonist | AID 743050 | hit rate 80% among 3,300;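 active = mean activation over triplicate wells above the hit cutoff derived from the earlier primary screen, cut at about 11% in these data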;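 note: 0% = DMSO low control and 100% = 2 mM sodium butyrate high control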
LXR ag 2: activates human LXR-beta, counter-screen for DAF-12 agonists. shares compounds with hgDAF12 agonist. HEK293 Gal4-LXR luciferase reporter, 24 h. activation, % at 6.8 µM. 3,300 tested, under 10 active;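 active = mean activation of the triplicate above a set limit carried over from the primary screen, none filed active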
* hit, by the source's call; nt = no result given.

SMILES | hcDAF12 agonist | AHR activator | DAX1 inh-1 | ssDAF-12 act | DAX1 inh-2 | hgDAF12 agonist | DAX1 conf | SF1 AF2mut Luc | hgDAF12 ag | LXR ag 2 | others
O=C(NCCNC(=O)c1cccs1)c1ccco1 | 0 | 7 | 0 | -1 | 0 | 0 | nt | nt | nt | nt
COC(CNC(=O)C(=O)NCC1OCCN1C(=O)c1ccc(Cl)cc1)OC (configuration not stated) | 4 | 5 | 1 | -1 | 2 | 1 | nt | nt | nt | nt
O=C(CCn1nnc2ccccc21)N1CCN(c2ccc(F)cc2)CC1 | -1 | nt | nt | -1 | 1 | -1 | nt | nt | nt | nt
Cc1cccc(NC(=O)c2ccc(OC3CSC3)cc2)c1 | 3 | 2 | 1 | 0 | 4.8* | 16* | 7.8* | 4.0* | 16* | 1
COc1ccc(Cl)c(-c2cc(C(=O)Nc3ccccc3)[nH]n2)c1 | 6.5* | nt | nt | 0 | 7.0* | 18* | 6.7* | 5.2* | 19* | 1
Clc1ccc(OCc2cc(-c3ccccc3)no2)c(Cl)c1 | 7.2* | -5 | -1 | 0.9* | 7.5* | 15* | 9.3* | 1 | 6 | 1 | LXR ag=2;hcDAF12 conf=10.0*
C/C(=N\NC(=O)c1ccncc1)c1ccc(NC(=O)c2ccc(Cl)cc2)cc1 | 1 | 2 | 2 | 0 | 7.5* | 17* | 3 | 2.9* | 4 | 0
COc1ccc(CCNC(=O)NC23CC4CC(CC(C4)C2)C3)cc1 | 3 | 2 | 1 | -1 | 0 | 4 | nt | nt | nt | nt
CC(=O)Oc1ccc(C(=O)NCCc2ccccc2)cc1 | 4 | 4 | 1 | 1 | 7.2* | 15* | 12* | 5.3* | 14* | 1
COc1ccccc1C(=O)O/N=C(\N)c1ccc(Cl)cc1 | 9.2* | 69* | 2 | 1.4* | 5.0* | 18* | 1 | 3 | 14* | 1 | LXR ag=1;hcDAF12 conf=6.3*
CC1CCN(C(=O)CSCC(=O)Nc2nc(-c3cccs3)cs2)CC1 | 4 | 17 | 0 | -1 | 2 | 5 | nt | nt | nt | nt
COc1ccccc1CNCC(=O)Nc1cc(S(=O)(=O)N2CCCCCC2)ccc1Cl | -2 | -2 | -1 | -2 | -1 | -3 | nt | nt | nt | nt
Oc1ccc(N=Nc2n[nH]c(-c3ccccc3)n2)cc1 | 5 | 13 | 0 | 1 | 7.1* | 15* | 15* | 9.2* | 17* | 1
COc1ccc(/C=N/NC(=S)Nc2ccccc2)cc1 | 3 | 44 | 1 | -1 | 7.7* | 26* | 10* | 5.8* | 15* | 1
COc1ccc(C(=O)O/N=C(\N)c2ccc(Cl)cc2)cc1 | -2 | -3 | 2 | -1 | 0 | 6 | nt | nt | nt | nt
COc1ccc(C(=O)c2c[nH]c(C(=O)NCCCN3CCOCC3)c2)cc1 | -1 | 1 | 0 | -1 | 0 | -2 | nt | nt | nt | nt
O=C(NOCc1ccccc1)c1ccc([N+](=O)[O-])cc1 | 2 | -1 | 0 | 1.8* | 7.3* | 15* | 9.7* | 5.2* | 12* | 1
COc1ccc(NC(=O)N(C)C[C@@H]2OCc3cnnn3CCCC(=O)N([C@@H](C)CO)C[C@@H]2C)cc1 | 0 | nt | nt | 0 | 0 | 2 | nt | nt | nt | nt
